Source: PubChem BioAssay (NCI)
Compounds without any hit were thinned out: in the full panel of roughly 83,000, 20% have a hit.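 A percent growth of 40 corresponds to 60% growth inhibition; 0 means no net growth; -100 means all cells died. Active threshold: below 10.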 A number with no mark means an inactive call. The source made the active and inactive calls.

Each compound was assayed on M14 melanoma (assay: NCI-60 one-dose screen, 48 h (100 = growth as untreated, 0 = no growth, -100 = all killed)). Conditions: 10 µM.
In the case of `COc1ccc(/C=C/C(=O)c2ccc(NC(=O)CN3C(=O)NC(C)(c4ccccc4)C3=O)cc2)cc1` (stereo not drawn), the growth is reported as 87.9%.
For `Cc1ccc(C(C)C)cc1NC(=O)c1ccccc1O`, the growth was 43.2%.
Compound `CC1(c2ccccc2)NC(=O)N(CC(=O)Nc2ccc(C(=O)/C=C/c3ccc(Br)cc3)cc2)C1=O` (stereo not drawn) has a growth of 23.3%.
`C=C[C@@]12CN3CC[C@]1(O)[C@@](C(=O)OC)(CO2)c1[nH]c2ccccc2c1C3` was tested, and the growth was 64.4%.
In the case of `COc1ccc(/C=C/C(=O)c2ccc(S(=O)(=O)NCCNc3nc(Nc4ccc(F)cc4)nc(N(C)C)n3)cc2)cc1`, the growth is reported as 7.31% (active).
Work on `O=c1oc2ccccc2cc1-c1csc(N=Nc2c(O)[nH]c3ccc(Br)cc23)n1` yielded a growth of 97.5%.
With `O=C(CSc1nnc(-c2c[nH]c3ccccc23)n1-c1ccccc1)Nc1ccc(C(=O)/C=C/c2ccccc2Cl)cc1` the growth was 87.7%.
With `O=C(NO)c1ccc(-c2nc3ccc4[nH]ncc4c3c3c2CCCC3)cc1` the growth was -62.5% (active).
With `CS(=O)(=O)Nc1ccc(-c2ccc3c(c2)ncn3-c2ccc(NC(=O)Nc3ccc(Br)cc3)cc2)cc1` the growth was 4.32% (active).
With `O=C(CS(=O)(=O)c1oc(-c2ccc(Cl)cc2)nc1S(=O)(=O)c1ccc(Cl)cc1)N1CCOCC1` the growth was 24.4%.
For `COc1cc(-c2nc3cc(Cl)c(Cl)cc3[nH]2)ccc1OCc1nnc(-c2ccc(Br)cc2)o1`, the growth was -9.79% (active).
`COc1cccc(C(N)=Nc2ccc(OCCCCCCn3cncn3)cc2)c1` was tested, and the growth was 9.26% (active).
With `COc1cc2c3c(n(CCCn4ccnc4)c(=O)c2cc1OC)-c1nc2c(cc1C3=O)OCO2` the growth was 19.9%.
